Reference: PubChem BioAssay
Activity calls are given as the source filed them.

Legend:
[1] = system: PRMT1 (protein arginine N-methyltransferase 1); test: small molecules binding arginine methyltransferase PRMT1 – biochemical, small-molecule microarray, 635 nm fluorescence, primary screen (AID 1088); settings: higher = more signal;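 note: binding of Prmt1 protein to compounds spotted on small-molecule microarray slides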
[2] = growth effects on S. cerevisiae YJM789 – YJM789 clinical isolate, OD600, 24 h, basal, primary screen (AID 1089); settings: higher = more signal, called active from +8 up or from −8 down;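 note: growth of clinical yeast isolate S. cerevisiae YJM 789 seeded 1000 cells per well; test concentration not given here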
[3] = S. pombe growth modifiers, basal conditions – strain 972, OD600, 24 h, no modulator, primary screen (AID 1090);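 note: basal condition with compound alone and no growth modifier present; test concentration not given here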; settings: S. pombe 972 growth, higher = more signal, called active from +8 up or from −8 down
[4] = budding yeast growth modifiers under rapamycin – strain BY4716, OD600, 96 h, primary screen (AID 1091); note: test concentration not given here; settings: S. cerevisiae BY4716 + rapamycin, higher = more signal, called active from +8 up or from −8 down
[5] = molecular target: Torsin-1A-interacting protein 2 (Homo sapiens) (UniProt Q8NFQ8); test: small molecules binding lysate-expressed LULL1 – cell lysate, human LULL1 lysate, 635/667 nm fluorescence, primary screen (AID 1092); settings: small-molecule microarray, hLULL1 lysate binding, 635 nm fluorescence; higher = more signal;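 note: probe is lysate of COS7 cells overexpressing human LULL1; score merges per-feature 667 nm fluorescence with signal-to-noise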
[6] = optical density change of DRC41 E. coli – strain DRC41, OD650, 24 h, E. coli filamentation project, primary screen (AID 1093);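 note: MC1000 strain lacking acrAB efflux and sulA so SOS filamentation is blocked; test concentration not given here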; settings: E. coli DRC41 growth, higher = more signal, called active from +8 up or from −8 down
[7] = probe aLefty2 binding to arrayed compounds – biochemical, biotinylated probe, 635/667 nm fluorescence, primary screen (AID 1094); settings: small-molecule microarray, higher = more signal;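 note: score merges spot fluorescence near 667 nm with spot signal-to-noise ratio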
[8] = system: Noggin (protein binding on small-molecule microarray); test: small molecules binding Noggin protein – biochemical, 635/667 nm fluorescence, primary screen (AID 1095); settings: 635 nm fluorescence, higher = more signal;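 note: score merges 667 nm feature fluorescence with signal to noise over triplicate slides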
[9] = molecular target: Neurogenic locus notch homolog protein 3 (Homo sapiens) (UniProt Q9UM47); test: small molecules binding NOTCH3 protein – biochemical, 635/667 nm fluorescence, primary screen (AID 1096); settings: small-molecule microarray, 635 nm fluorescence, higher = more signal
[10] = probe aEGFR binding to arrayed compounds – biochemical, biotinylated probe, 635/667 nm fluorescence, primary screen (AID 1097); settings: small-molecule microarray, higher = more signal;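 note: probe is a biotinylated anti-EGFR antibody binding compounds printed on slides; score combines fluorescence near 667 nm and signal to noise of each spot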

Sequence of Neurogenic locus notch homolog protein 3 (Homo sapiens) (Q9UM47 whole entry, looked up): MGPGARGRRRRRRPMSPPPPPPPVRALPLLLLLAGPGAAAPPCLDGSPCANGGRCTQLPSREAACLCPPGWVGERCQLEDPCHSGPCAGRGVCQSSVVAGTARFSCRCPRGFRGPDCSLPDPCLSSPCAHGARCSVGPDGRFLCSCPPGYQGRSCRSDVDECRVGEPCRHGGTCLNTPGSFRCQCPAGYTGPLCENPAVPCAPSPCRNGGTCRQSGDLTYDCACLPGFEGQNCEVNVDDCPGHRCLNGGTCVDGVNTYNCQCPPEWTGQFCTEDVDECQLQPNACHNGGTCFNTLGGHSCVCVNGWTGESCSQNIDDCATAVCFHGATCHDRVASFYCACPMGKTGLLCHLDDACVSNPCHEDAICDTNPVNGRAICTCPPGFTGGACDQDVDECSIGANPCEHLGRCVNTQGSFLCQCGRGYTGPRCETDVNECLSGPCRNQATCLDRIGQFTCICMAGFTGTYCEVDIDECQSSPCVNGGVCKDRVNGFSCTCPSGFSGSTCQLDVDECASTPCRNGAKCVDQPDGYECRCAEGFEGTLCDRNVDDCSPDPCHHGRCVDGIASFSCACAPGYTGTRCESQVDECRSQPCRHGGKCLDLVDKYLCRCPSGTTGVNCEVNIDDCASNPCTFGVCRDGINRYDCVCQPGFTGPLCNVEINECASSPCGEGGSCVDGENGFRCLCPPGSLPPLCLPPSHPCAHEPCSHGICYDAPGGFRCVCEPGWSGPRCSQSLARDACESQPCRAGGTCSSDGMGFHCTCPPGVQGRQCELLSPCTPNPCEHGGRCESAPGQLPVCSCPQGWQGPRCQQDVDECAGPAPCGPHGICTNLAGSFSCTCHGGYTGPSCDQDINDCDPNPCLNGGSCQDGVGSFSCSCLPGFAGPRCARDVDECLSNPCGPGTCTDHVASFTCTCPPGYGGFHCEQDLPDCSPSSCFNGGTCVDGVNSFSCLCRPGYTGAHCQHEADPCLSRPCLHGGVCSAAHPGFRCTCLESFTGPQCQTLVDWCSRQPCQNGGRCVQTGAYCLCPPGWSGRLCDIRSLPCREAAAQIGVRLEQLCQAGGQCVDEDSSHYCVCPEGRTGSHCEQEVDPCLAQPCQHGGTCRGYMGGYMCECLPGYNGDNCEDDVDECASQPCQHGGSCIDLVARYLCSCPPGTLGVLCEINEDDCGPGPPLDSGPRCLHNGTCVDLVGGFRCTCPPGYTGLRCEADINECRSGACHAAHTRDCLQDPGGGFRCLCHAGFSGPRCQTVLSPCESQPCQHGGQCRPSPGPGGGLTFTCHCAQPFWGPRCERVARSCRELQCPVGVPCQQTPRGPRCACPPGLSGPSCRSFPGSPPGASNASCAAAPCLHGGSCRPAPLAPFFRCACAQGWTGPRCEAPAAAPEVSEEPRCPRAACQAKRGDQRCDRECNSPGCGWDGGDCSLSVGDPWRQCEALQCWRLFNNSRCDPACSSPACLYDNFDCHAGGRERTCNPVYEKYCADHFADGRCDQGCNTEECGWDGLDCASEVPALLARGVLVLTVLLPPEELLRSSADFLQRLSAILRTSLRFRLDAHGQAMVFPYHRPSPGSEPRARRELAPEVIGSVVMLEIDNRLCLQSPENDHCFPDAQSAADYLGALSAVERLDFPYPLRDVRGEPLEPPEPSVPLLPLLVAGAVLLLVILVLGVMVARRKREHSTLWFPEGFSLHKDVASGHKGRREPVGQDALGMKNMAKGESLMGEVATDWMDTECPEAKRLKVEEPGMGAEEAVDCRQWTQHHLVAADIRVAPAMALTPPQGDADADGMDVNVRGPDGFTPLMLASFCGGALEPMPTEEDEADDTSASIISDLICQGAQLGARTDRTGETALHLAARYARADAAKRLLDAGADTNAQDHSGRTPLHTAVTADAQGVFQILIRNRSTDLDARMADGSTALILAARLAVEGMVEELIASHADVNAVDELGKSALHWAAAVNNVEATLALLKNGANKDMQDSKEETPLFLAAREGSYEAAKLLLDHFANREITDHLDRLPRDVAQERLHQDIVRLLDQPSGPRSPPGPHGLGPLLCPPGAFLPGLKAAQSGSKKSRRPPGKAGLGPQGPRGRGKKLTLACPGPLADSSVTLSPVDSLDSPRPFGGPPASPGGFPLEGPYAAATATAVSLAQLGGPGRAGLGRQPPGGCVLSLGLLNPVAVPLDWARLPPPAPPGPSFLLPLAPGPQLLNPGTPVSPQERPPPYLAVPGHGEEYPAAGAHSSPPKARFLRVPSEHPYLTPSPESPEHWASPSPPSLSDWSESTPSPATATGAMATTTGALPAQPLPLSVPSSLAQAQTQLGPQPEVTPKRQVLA
Sequence of Torsin-1A-interacting protein 2 (Homo sapiens) (Q8NFQ8 whole entry, looked up): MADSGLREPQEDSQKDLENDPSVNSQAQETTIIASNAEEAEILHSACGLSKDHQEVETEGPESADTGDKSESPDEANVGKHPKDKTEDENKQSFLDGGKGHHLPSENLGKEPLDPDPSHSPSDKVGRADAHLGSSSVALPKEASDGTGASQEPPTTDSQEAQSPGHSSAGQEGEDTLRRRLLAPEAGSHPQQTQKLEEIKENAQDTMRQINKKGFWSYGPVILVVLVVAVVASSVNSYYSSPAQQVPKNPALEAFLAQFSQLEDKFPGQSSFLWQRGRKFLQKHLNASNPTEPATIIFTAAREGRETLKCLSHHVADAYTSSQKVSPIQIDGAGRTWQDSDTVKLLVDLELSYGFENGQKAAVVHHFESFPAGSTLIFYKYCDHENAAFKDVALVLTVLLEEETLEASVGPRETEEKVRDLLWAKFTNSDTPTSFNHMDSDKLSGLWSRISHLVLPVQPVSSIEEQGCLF

Question: For O=C1OCCC=C[C@H]2OC34C=CCN(Cc5ccccc5)C(=O)[C@H]3N(CCCO)C(=O)[C@@H]4C12 (stereo not given in full), which composite z-score [1] is on record?
Answer: -0.595

Question: What about the z-score [2] of the same compound?
Answer: 0.252 (inactive)

Question: What about the z-score [3] of the same compound?
Answer: -0.206 (inactive)

Question: And the z-score [4]?
Answer: -1.54 (inactive)

Question: What about the composite z-score [5] of the same compound?
Answer: 0.549

Question: What about the z-score [6] of the same compound?
Answer: 2.79 (inactive)

Question: And the composite z-score [7]?
Answer: -0.0807

Question: What about the composite z-score [8] of the same compound?
Answer: -0.335

Question: And the composite z-score [9]?
Answer: -0.278

Question: And the composite z-score [10]?
Answer: -0.175

Question: For C=CCN1C(=O)[C@]2(O[C@H](CCO)[C@@H]([Si](C)(C)c3ccc(OC)cc3)[C@@H]2C)c2cc(NC(=O)[C@H](C)O)ccc21, which composite z-score [1] is on record?
Answer: 1.53

Question: And the z-score [2]?
Answer: 0.83 (inactive)

Question: What about the z-score [3] of the same compound?
Answer: -0.759 (inactive)

Question: What about the z-score [4] of the same compound?
Answer: 1.31 (inactive)

Question: And the composite z-score [5]?
Answer: 2.77

Question: What about the z-score [6] of the same compound?
Answer: 0.64 (inactive)

Question: What about the composite z-score [7] of the same compound?
Answer: -0.166

Question: What about the composite z-score [8] of the same compound?
Answer: 0.392

Question: What about the composite z-score [9] of the same compound?
Answer: 1.02

Question: And the composite z-score [10]?
Answer: -0.151

Question: With COCC(=C=CC[C@H](O)c1ccc(OCCO)cc1)C[C@H](O)c1cc(Cl)cc(Cl)c1O as the compound, how does the composite z-score [1] read?
Answer: 1.55

Question: What about the z-score [2] of the same compound?
Answer: -24.9 (active)

Question: What about the z-score [3] of the same compound?
Answer: -20.5 (active)

Question: What about the z-score [4] of the same compound?
Answer: -3.87 (inactive)

Question: And the composite z-score [5]?
Answer: -1.22

Question: And the z-score [6]?
Answer: 0.813 (inactive)

Question: And the composite z-score [7]?
Answer: -0.166

Question: And the composite z-score [8]?
Answer: 1.86

Question: And the composite z-score [9]?
Answer: 1.12

Question: And the composite z-score [10]?
Answer: -0.0334

Question: For COCCOC(=O)N1C(=O)[C@@]2(c3cc(C#CCNC(N)=O)ccc31)[C@H](c1ccc(OCCO)cc1)N1[C@H](c3ccccc3)[C@H](c3ccccc3)OC(=O)[C@H]1[C@@H]2C(=O)N1CCc2cc(OC)c(OC)cc2C1, which composite z-score [1] is on record?
Answer: 0.993

Question: And the z-score [2]?
Answer: 1.46 (inactive)

Question: And the z-score [3]?
Answer: 1.41 (inactive)

Question: And the z-score [4]?
Answer: 4.56 (inactive)

Question: And the composite z-score [5]?
Answer: 0.816

Question: And the z-score [6]?
Answer: 0.196 (inactive)

Question: And the composite z-score [7]?
Answer: -0.0555

Question: What about the composite z-score [8] of the same compound?
Answer: 1.04

Question: What about the composite z-score [9] of the same compound?
Answer: 0.983

Question: And the composite z-score [10]?
Answer: -0.0007

Question: For Cc1ccc(S[C@]2(C(=O)NC3CC3)CC(=O)N(C3CCCCC3)[C@@H]2c2ccc(CO)cc2I)cc1, which composite z-score [1] is on record?
Answer: 1.53

Question: And the z-score [2]?
Answer: 0.0615 (inactive)

Question: What about the z-score [3] of the same compound?
Answer: 0.532 (inactive)

Question: And the z-score [4]?
Answer: 1.38 (inactive)

Question: What about the composite z-score [5] of the same compound?
Answer: 2.6

Question: And the z-score [6]?
Answer: 1.26 (inactive)

Question: And the composite z-score [7]?
Answer: -0.138

Question: What about the composite z-score [8] of the same compound?
Answer: 0.659

Question: What about the composite z-score [9] of the same compound?
Answer: 1.06

Question: What about the composite z-score [10] of the same compound?
Answer: -0.0703

Question: With COCCCNC(=O)[C@@]1(c2ccc([N+](=O)[O-])cc2)CC(=O)N(CC23CC4CC(CC(C4)C2)C3)[C@@H]1c1ccc(CO)cc1 as the compound, how does the composite z-score [1] read?
Answer: 1.54

Question: And the z-score [2]?
Answer: 0.38 (inactive)

Question: What about the z-score [3] of the same compound?
Answer: -0.634 (inactive)

Question: And the z-score [4]?
Answer: -0.101 (inactive)

Question: And the composite z-score [5]?
Answer: 2.28

Question: What about the z-score [6] of the same compound?
Answer: 1.45 (inactive)

Question: What about the composite z-score [7] of the same compound?
Answer: 0.0054

Question: What about the composite z-score [8] of the same compound?
Answer: 1.54

Question: What about the composite z-score [9] of the same compound?
Answer: 1.08

Question: What about the composite z-score [10] of the same compound?
Answer: 0.0117

Question: What does the source list for O=C(O)[C@@]1(Cc2ccccc2)N=C(c2ccc(OCCCO)cc2)O[C@H]1c1ccccc1?
Answer: composite z-score [1]: 1.48; z-score [2]: 0.552 (inactive); z-score [3]: -0.93 (inactive); z-score [4]: 0.115 (inactive); composite z-score [5]: 2.42; z-score [6]: 0.625 (inactive); composite z-score [7]: -0.126; composite z-score [8]: 0.454; composite z-score [9]: 0.793; composite z-score [10]: -0.184
